Measurements: PubChem BioAssay AID827 (SRMLSC, 2007)
Hit rate of the full screen: of about 140,000 compounds, about 1,700 (1.2%) were called active. The sample as a whole holds a higher share of actives than the screen did. Values without a mark were called inactive.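 The calls were made as follows: active = viability at or below a set limit, 4 SD under the median of all tested compounds (cut at about 3.7% in these data); inactive = the rest.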

Assay: growth suppression of PTEN-null HCT116, primary screen, cell-based, CellTiter-Glo (AID 827);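 also: PTEN knockout HCT116 line with beta catenin targeted HCT116 as companion control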
Conditions: 60 h, at 10 µM, active compounds read low

Compound | viability
Cc1c(C2=CCN(S(=O)(=O)c3ccc(Cl)cc3)CC2)c2ccccc2n1C | 74%
Cc1noc(C)c1COC(=O)c1cc2ccccc2cc1O | 86.5%
Cc1[nH]n(-c2cccc(Cl)c2)c(=O)c1/C=N/n1c(C)nc2ccccc2c1=O | 89.2%
O=C(Nc1c2c(nc3ccccc13)CCCC2)c1ccccc1Br | 86.9%
Cc1c(Cl)cnc(NC(=O)COC(=O)c2ccc(S(=O)(=O)NCc3ccco3)cc2)c1Cl | 85.2%
COc1cccc2c1CCC(NC(C)=O)C2=O (stereo unspecified) | 86%
COc1ccc(OC)c(C2C3=C(N=c4s/c(=C\c5cccc(O)c5)c(=O)n42)c2ccccc2CC3)c1 (stereo unspecified) | 3.19% (active)
O=C(NCc1ccc(Cl)c(Cl)c1)c1cccnc1 | 100%
Cc1noc(COc2ccccc2OCC(O)CNC(C)(C)C)n1 (stereo unspecified) | 98.8%
O=C(/C=C/c1ccc(Cl)cc1Cl)NCc1ccco1 | 96.5%
NC1=C([N+](=O)[O-])C(c2ccccc2)C2=C(CCCC2=O)O1 (stereo unspecified) | 95.7%
COc1cccc2cc(C(=O)N(C)C)c(=O)oc12 | 1.64% (active)
CC(=O)c1ccc(NC(=S)NC(=O)CC(C)C)cc1 | 98.8%
Cc1ccc(OCc2nnc(SC3CCc4ccccc4C3=O)n2C)cc1 (stereo unspecified) | 85.3%
Cc1coc2c(O)cc3c(c12)OC1(N2CCCCC2)C(=O)NCCCC31 (stereo unspecified) | 2.96% (active)
C/C(O)=C\c1nc(=O)c2c(C)cc(C)nc2n1-c1ccccc1 | 2.19% (active)
COc1ccc(/C=C2/C(=O)OCc3cc(OC)c(OC)cc32)c(OC)c1 | 71.4%
Cn1cc([N+](=O)[O-])c(C(=O)Nc2ccc3c(c2)OCCO3)n1 | 3.52% (active)
CCCc1nc2c([nH]1)C(c1cccnc1)C(C#N)=C(N)O2 (stereo unspecified) | 98.7%
CCc1ccc(NC(=O)c2ccc(Cn3cc([N+](=O)[O-])cn3)cc2)cc1 | 99%
CCO/N=C(/C)c1c(O)cc(-c2ccccc2)n(-c2ccccc2)c1=O | 103%
Cc1ccc(C(CC(=O)O)Nc2nc(N3CCCCC3)nc(N3CCCCC3)n2)cc1 (stereo unspecified) | 99.5%
COc1ccc(N2C(=O)C(CC(=O)Nc3ccc(F)cc3)N(CCc3cccs3)C2=O)cc1 (stereo unspecified) | 84.4%

Compound | viability
COc1ccc(CC(=O)Nc2ccc(-c3nnc(-c4ccc(C)cc4)o3)cc2)cc1 | 2.56% (active)
CCn1c(/C=C/c2ccc([N+](=O)[O-])o2)nc2ccccc2c1=O | 2.45% (active)
COc1ccc(C(=O)CSc2nnc(NC(=O)C3CC(=O)N(c4cccc(OC)c4)C3)s2)cc1 (stereo unspecified) | 94.8%
COc1ccccc1OCC(=O)OCn1c(SC)nnc(C)c1=O | 98.3%
Cc1ccc(Oc2cc(NC(=O)CCCn3nc(C)c([N+](=O)[O-])c3C)cc([N+](=O)[O-])c2)cc1 | 71.1%
COC(=O)C(NC(=O)c1ccc(OC)cc1)(Nc1ncc(S(=O)(=O)c2ccc([N+](=O)[O-])cc2)s1)C(F)(F)F (stereo unspecified) | 72.2%
CCOc1ccc(NC(=O)CCC(=O)N/N=C/c2ccc([N+](=O)[O-])s2)cc1 | 6.05%
COC(=O)Cc1csc(/N=C/c2c(O)n(-c3cccc(C(F)(F)F)c3)c(=O)c3ccccc23)n1 | 47.7%
CCOc1cc(N2CCOCC2)c(OCC)cc1NC(=O)COc1cccc2cccnc12 | 3.59% (active)
O=C(Nc1ccccc1)c1cc2ccccc2[nH]1 | 66.4%
CCn1c(/C=N/NC(=O)c2ccc(OC)cc2)nc2ccccc21 | 14.3%
CCC(CC)C(=O)N1CC(=O)Nc2ccc(Br)cc2C1c1ccccc1 (stereo unspecified) | 71.6%
Oc1c(CN2CCN(c3ccc(F)cc3)CC2)cc(Cl)c2cccnc12 | 4.32%
CC1=CC(C)(C)Nc2ccc(OC(=O)C(Cc3ccccc3)N3C(=O)C4CCCCC4C3=O)cc21 (stereo unspecified) | 45.7%
COc1cc(NC(=O)Nc2ccc(C)cc2)cc([N+](=O)[O-])c1 | 79.8%
O=[N+]([O-])c1cccc(S(=O)(=O)N2CCCCCC2)c1 | 86.5%
Cn1cc(/C=C/c2nc3ccccc3c(=O)n2-c2cccc([N+](=O)[O-])c2)c2ccccc21 | 62.3%
CC(C)/C=N/NC(=O)c1cc(Br)ccc1O | 89%
N=c1c2c(-c3ccccc3)c(-c3ccccc3)n(Cc3ccccc3)c2ncn1CCCO | 1.76% (active)
O=C(Nc1ccc2c(c1)OCCO2)c1ccncc1 | 94.3%
COc1ccc(/C=C(/NC(=O)c2ccc(C)cc2)c2nc3ccccc3[nH]2)cc1OC | 99.4%
O=C(CC1SC(=Nc2ccccc2)N(Cc2ccccn2)C1=O)Nc1cccc(Cl)c1 (stereo unspecified) | 76.2%
Cc1cccc2cc(CN(Cc3cccs3)C(=S)NCc3ccco3)c(=O)[nH]c12 | 72.6%
